Molecules are shown by their SMILES. This is part of a sample that, as a whole, favours compounds with a hit. Of some 83,000 tested, about 20% had one in any assay.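 Testing used 96-well plates and a 48-hour single-concentration exposure. Example: -40 means 40% of the starting cells died.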 A number with no mark means an inactive call. Activity calls are given as the source filed them. Rule for the calls: active = growth percent below 10; inactive = the rest.

What all share (assay): NCI-60 one-dose screen, 48 h (100 = growth as untreated, 0 = no growth, -100 = all killed)
Common to all, as to conditions: 10 µM unless noted

Assay [1] deals with NCI-H23 lung.
Assay [2] has as its system NCI-H226 lung.
The test system of assay [3] is NCI-H322M lung.
Assay [4] has as its system HOP-62 NSCLC.
Assay [5] has as its system NCI-H460 lung.
In assay [6] the test system is HOP-92 NSCLC.
The subject of assay [7] is NCI-H522 lung.
Assay [8] has as its system A549/ATCC NSCLC.
For assay [9], the system named is 786-0 renal.
Assay [10] has as its system COLO 205 colon.

For `C[Se]C(=O)c1ccccc1OC(C)=O`, the growth was 53.9% in [1]; 6.57% (active) in assay [2]; 91.4% in [3]; 48.9% in assay [4]; 37.5% in assay [5]; 38.4% in assay [6]. Further, the growth was 63.8% in assay [7], 59.2% in assay [8], 79.4% in [9] and 111% in assay [10].
As for `O=C(CCCCCCC(=O)Nc1ccc(N(CCCl)CCCl)cc1)NO`, the growth in assay [1] was 29.2%; in [2], 59.4%; in [3], 69.4%; in assay [4], 23.8%; in assay [5] it was 14.5%; in [6], 17.4%. The growth in assay [7] was 23.8%; in assay [8] it was 27.4%; in assay [9], 22.9%; in assay [10], 29.5%.
As for `NC(CCl)CCl`, the growth in assay [1] was 104%; in assay [2], 94.6%; in assay [3], 102%; in assay [4], -100% (active); in [5], 110%; in assay [6], 109%. The growth in assay [7] was 100%; in assay [8] it was 102%; in [9], 107%; in [10], -100% (active).
Consider `CC(C)=CC1C(C(=O)OCc2cccc(Oc3ccccc3)c2)C1(C)C` (stereo not given), for which the growth in [1] was 88.6%; in assay [2], 102%; in [3], 96.5%; in assay [4] it was 110%; in assay [5], 98.6%; in assay [6], 56.8%. In addition, the growth is 73.5% in [7], 92.4% in [8], 81.3% in assay [9] and 101% in [10].
In the case of `COc1ccc(O)c(CNC(=O)CN2CCCC2=O)c1`, the growth in [1] was 103%; in [2] it was 99.4%; in [3] it was 95.6%; in [4], 97.1%; in assay [5] it was 97.5%; in assay [6], 86.1%. Further, the growth in assay [7] is 101%; in [8] it was 105%; in assay [9], 105%; in assay [10], 100%.
As to `O=C1C=C2C(=CCOC2O)O1` (stereo not given), the growth in [1] was 60.4%; in assay [2] it was 34.4%; in [3] it was 101%; in [4] it was 59.6%; in [5], 71.1%; in assay [6], -22.2% (active). Also, the growth in assay [7] is -79.9% (active); in assay [8] it was 71.6%; in [9] it was 47.1%; in assay [10] it was -87.3% (active).
With `COc1cccc2c1c(C(=O)C(=O)Nc1ccn[nH]1)cn2Cc1ccc(F)cc1`, the growth in [1] was 96.4%; in [2], 76.4%; in assay [3] it was 97.8%; in assay [4] it was 103%; in assay [5], 77.6%; in [6], 87%. In addition, the growth in assay [7] is 96.8%; in [8], 86.3%; in assay [9], 92.4%; in assay [10] it was 103%.
Consider `COC(=O)[C@@H](C)C[C@H](Cc1ccccc1)NC(=O)c1csc([C@@H](C[C@H](C(C)C)N(C)C(=O)[C@H](C)NC(=O)[C@H]2CCCCN2C)OC(C)=O)n1`, for which the growth was 46% in [1]; 61% in [2]; 40.6% in [3]; 32.6% in [4]; 12% in assay [5]; 40.4% in assay [6]. The growth was 8.96% (active) in assay [7], 46.6% in [8], 35% in assay [9] and -16.2% (active) in assay [10].
As to `C/C(=C\c1cc(C(F)(F)F)nn1CCNC(=O)OC(C)(C)C)[C@@H]1C[C@@H]2O[C@]2(C)CCC[C@H](C)[C@H](O)[C@@H](C)C(=O)C(C)(C)[C@@H](O)CC(=O)O1`, the growth in [1] was 59.2%; in assay [2] it was 77.4%; in assay [3], 72.3%; in [4], 78.8%; in [5], 30.5%; in assay [6] it was 66.4%. Further, the growth is 63.5% in assay [7], 54.3% in [8], 67.8% in assay [9] and 30.6% in assay [10].
Turning to `CCCCCCCCCCCCCC[P+](CCCCCC)(CCCCCC)CCCCCC`, the growth was -39.3% (active) in assay [1]; -1.45% (active) in assay [2]; -11.9% (active) in [3]; -2.18% (active) in assay [4]; -59.4% (active) in assay [5]; -67.1% (active) in assay [6]. Also, the growth is -71.4% (active) in assay [7], -35% (active) in assay [8], -65.8% (active) in [9] and -65.4% (active) in assay [10].
With `C1CCC([PH+](C2CCCCC2)C2CCCCC2[PH+](C2CCCCC2)C2CCCCC2)CC1.O=C(C1[CH-]CCCC1)C1CCCC[N-]1.[Au]` (stereo not given), the growth in assay [1] was -35% (active); in [2], -60.1% (active); in assay [3], -48% (active); in [4], -9.03% (active); in assay [5], -49.6% (active); in assay [6], -36.8% (active). For the same compound, the growth in assay [7] was -22.4% (active); in [8], -39.9% (active); in assay [9], -77.2% (active); in assay [10], -45% (active).
On to `COc1cc(/C=C/[N+](=O)[O-])c([N+](=O)[O-])cc1OC`, for which the growth in assay [1] was 79.6%; in assay [2], 16.1%; in assay [3], 110%; in assay [4], 81.1%; in assay [5], 76.1%; in [6] it was 94.2%. Also, the growth in assay [7] is -89.9% (active); in [8], 78%; in assay [9], -30.7% (active); in assay [10] it was -52.7% (active).
For the compound `CCCC[C@H](NC(=O)[C@H]1CCCN1C)C(=O)N(C)[C@H](C[C@@H](OC(C)=O)c1nc(C(=O)N[C@@H](Cc2ccccc2)C[C@H](C)C(=O)OCC)cs1)C(C)C`, the growth is 24.4% in assay [1]; 37.2% in [2]; 33.3% in assay [3]; 21.8% in [4]; 7.53% (active) in [5]; 7.16% (active) in assay [6]. Also, the growth in assay [7] is -12.1% (active); in assay [8], 8.16% (active); in assay [9], 3.94% (active); in assay [10] it was -66.7% (active).
Turning to `O=C1CN=C(c2ccc(Cl)cc2)c2sccc2N1`, the growth in assay [1] is 98%; in assay [2], 93.6%; in assay [3] it was 91.2%; in assay [4] it was 106%; in assay [5], 108%; in assay [6] it was 97.4%. For the same compound, the growth in [7] is 82.5%; in [8], 101%; in assay [9] it was 103%; in assay [10], 123%.
On to `CC[C@]12C=CCN3CC[C@]4(C(=C(C(=O)OC)C1)Nc1cc(OC)c(OC(C)=O)cc14)[C@@H]32`, for which the growth in assay [1] was 20.7%; in assay [2] it was 34.4%; in assay [3], 39%; in assay [4], 20.5%; in [5] it was 8.27% (active); in [6], 4.72% (active). In addition, the growth is -1.97% (active) in assay [7], 16% in assay [8], 5.06% (active) in assay [9] and -22.8% (active) in assay [10].
For `CCCC(=O)O[C@@H]1C[C@H]2C[C@@H](O[C@@H]3O[C@@H](C)[C@@H](O)[C@@H](O)[C@H]3OC)C[C@@H](C[C@@H](C)/C=C/C=C\C[C@@H]3O[C@@H](C[C@@H]3C)[C@@H](O)C[C@H]3C[C@@]1(O)C(=O)O3)O2`, the growth in [1] was 25.9%; in [2], 33.3%; in [3] it was 88.4%; in [4], 64.8%; in assay [5] it was 47.3%; in assay [6] it was 91.6%. Moreover, the growth was 21% in [7], 46.4% in [8], 76.6% in assay [9] and 39.4% in assay [10].
Turning to `C=C1[C@@H](C)[C@H]2[C@H](Cc3ccccc3)NC(=O)[C@]23[C@@H](O)/C=C/[C@@](C)(O)C(=O)[C@@H](C)C/C=C/[C@H]3[C@@H]1O`, the growth was 68.2% in assay [1]; 50.4% in assay [2]; 92.2% in [3]; 5.91% (active) in assay [4]; 69.3% in [5]; -9.38% (active) in assay [6]. Also, the growth was 28% in assay [7], 37.7% in assay [8], 20.1% in assay [9] and -17.8% (active) in assay [10].
On to `Cc1cc(N(CCCl)CCCl)ccc1C=Nc1ccccc1-c1ccccc1`, for which the growth in assay [1] is 60.8%; in assay [2], -38.8% (active); in assay [3], 101%; in assay [4], 54.6%; in assay [5] it was 16.4%; in [6], 84.4%. Moreover, the growth in assay [7] was 99.5%; in assay [8], 59.6%; in assay [9], 52.1%; in [10], 86.1%.
With `CCCCC1(CCC)C(=O)NC(=S)NC1=O`, the growth in assay [1] is 100%; in [2] it was 106%; in [3], 112%; in assay [4], 99.6%; in assay [5], 108%; in assay [6], 71.4%. In addition, the growth is 81.7% in assay [7], 125% in assay [8], 93.8% in assay [9] and 112% in [10].
For `ClCCN(CCCl)c1ccc(OCc2ccccc2)cc1`, the growth in [1] is 58.7%; in assay [2], 84.6%; in [3] it was 102%; in assay [4], 54.8%; in assay [5], 20.3%; in assay [6] it was 57.3%. In addition, the growth in [7] was 75.1%; in assay [8] it was 45.7%; in [9] it was 19%; in assay [10], 75.9%.
Consider `ClCCN(CCCl)c1nc(Cl)c(C2CC(c3ccccc3)=NN2c2cc(Cl)cc(Cl)c2)s1` (stereo not given), for which the growth in assay [1] is 99.7%; in [2], 99.6%; in [3] it was 97.8%; in [4], 111%; in [5], 99.3%; in assay [6] it was 113%. Moreover, the growth in assay [7] was 97.6%; in [8], 94.7%; in [9], 100%; in [10], 121%.
Consider `O=Cc1cn(Cc2ccc(Cl)cc2)c2ccccc12`, for which the growth in assay [1] was 84.9%; in [2] it was -26.9% (active); in assay [3], 82.5%; in [4], 76.9%; in [5], 5.05% (active); in [6], 76.4%. For the same compound, the growth in [7] is 93.4%; in assay [8], 64.8%; in assay [9] it was 94.1%; in [10] it was 22%.
For `CC(=O)c1ccc(C(=O)NCC2CCC3(CC2)OOC2(CCCCC2)OO3)cc1`, the growth in [1] was 22.8%; in assay [2], 85.8%; in assay [3] it was 89.8%; in assay [4], 16.4%; in assay [5], 88.1%; in [6], -31.4% (active). For the same compound, the growth was 60.8% in assay [7], 23.5% in [8], -70.5% (active) in assay [9] and 97.1% in assay [10].
For `CCCCNC(c1ccc(Cl)cc1)C(O)c1ccc(Cl)cc1` (stereo not given), the growth in assay [1] was 38.5%; in [2], 65.7%; in [3] it was 51.4%; in assay [4], 40.6%; in assay [5], 7.67% (active); in assay [6] it was -5.31% (active). In addition, the growth in assay [7] was 35.2%; in assay [8], 63.5%; in assay [9], 50%; in [10], -71.4% (active).

(Values after PubChem BioAssay (NCI).)
